Experimental findings from PubChem BioAssay (NCI) are described below.

Compounds without any hit were thinned out: in the full panel of roughly 83,000, 20% have a hit.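 Assay: single dose, 48 h. Readout: percent growth (0 = no net growth; negative = cell death). Active: <10.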 Values without a mark were called inactive. Calls of active or inactive are those of the source.

Holding throughout (experiment): NCI-60 one-dose screen, 48 h (100 = growth as untreated, 0 = no growth, -100 = all killed)
One test relates to HT29 colon. To be noted: 10 µM unless noted.
The test system of another test is SNB-75 CNS. To be noted: 10 µM unless noted.
Another test relates to SNB-19 CNS. To be noted: 10 µM unless noted.
A further test concerns U251 CNS. Conditions: 10 µM unless noted.
A further test concerns PC-3 prostate. Conditions: 10 µM unless noted.
The next test concerns SK-MEL-5 melanoma. Conditions: 10 µM unless noted.
The test system of another test is UACC-62 melanoma. To be noted: 10 µM unless noted.
For a further test, the system named is LOX IMVI melanoma. Conditions: 10 µM unless noted.
Another test deals with SK-MEL-28 melanoma. To be noted: 10 µM.
The next test concerns EKVX NSCLC. To be noted: 10 µM unless noted.
A further test concerns SN12C renal. To be noted: 10 µM unless noted.
The test system of another test is UO-31 renal. To be noted: 10 µM unless noted.
The test system of a further test is TK-10 renal. Conditions: 10 µM unless noted.
The subject of another test is ACHN renal. To be noted: 10 µM unless noted.
In the next test the test system is CAKI-1 renal. Conditions: 10 µM unless noted.
The next test concerns A498 renal. Conditions: 10 µM unless noted.
For a further test, the system named is CCRF-CEM leukemia. Conditions: 10 µM unless noted.
In the next test the test system is MOLT-4 leukemia. To be noted: 10 µM unless noted.
A further test relates to SR leukemia. To be noted: 10 µM unless noted.
The test system of the next test is SK-MEL-2 melanoma. Conditions: 10 µM unless noted.

Regarding `CSc1nc2c(c(=O)n1C)N=C1c3ccccc3C(=O)C1C(c1ccccc1)N2` (stereo not given), the growth in the test with HT29 colon is 52.2%; in the test with SNB-75 CNS, 50%; in the test with SNB-19 CNS, 82.4%; in the test on U251 CNS, 74.5%; in the test on PC-3 prostate it was 64.9%; in the test with SK-MEL-5 melanoma, 69.2%. Further, the growth was 107% in the test on UACC-62 melanoma; 74.5% with LOX IMVI melanoma; 72.5% in the test with SK-MEL-28 melanoma; 75.4% in the test with EKVX NSCLC; 138% with SN12C renal; 71.1% in the test on UO-31 renal. The growth is 101% in the test on TK-10 renal; 75.5% in the test with ACHN renal; 53.4% in the test with CAKI-1 renal; 99.9% with A498 renal; 82.6% in the test with CCRF-CEM leukemia; 84% with MOLT-4 leukemia. Moreover, the growth in the test on SR leukemia is 27.1%.

Consider `CC(C)(C)c1ccc(C2CC(=O)C3=C(C2)Nc2ccccc2N(C(=O)c2ccccc2Cl)C3c2ccc(F)cc2)cc1` (stereo not given), for which the growth in the test on HT29 colon was -9.44% (active); in the test on SNB-75 CNS it was 66.4%; in the test on SNB-19 CNS, 9.35% (active); in the test on U251 CNS it was 3.98% (active); in the test with PC-3 prostate, 8.88% (active); in the test on SK-MEL-5 melanoma, -97.5% (active). Also, the growth in the test with UACC-62 melanoma is -53.8% (active); with LOX IMVI melanoma, -11.8% (active); with SK-MEL-28 melanoma, 38.6%; with SK-MEL-2 melanoma, -11.5% (active); in the test on SN12C renal it was 3.86% (active); in the test on UO-31 renal, 23.7%. For the same compound, the growth was 58.9% in the test on TK-10 renal; 19.9% in the test with ACHN renal; 35.5% in the test with A498 renal; 15.7% with CCRF-CEM leukemia; 6.7% (active) in the test on MOLT-4 leukemia; 9.77% (active) in the test with SR leukemia.

With `O=C(NC(=S)Nc1cccc(NC(=S)NC(=O)c2ccccc2)c1)c1ccccc1`, the growth was 74.1% with HT29 colon; -2.29% (active) in the test with SNB-75 CNS; 50.9% in the test with SNB-19 CNS; 60.1% with U251 CNS; 61.3% in the test with PC-3 prostate; 80% in the test on SK-MEL-5 melanoma. In addition, the growth with UACC-62 melanoma was 67%; with LOX IMVI melanoma, 71%; in the test on SK-MEL-28 melanoma, 55.3%; in the test with SK-MEL-2 melanoma, 66.1%; with SN12C renal, 61.9%; in the test on UO-31 renal it was 84.6%. Also, the growth in the test with TK-10 renal is 75.8%; in the test with ACHN renal, 60.6%; in the test on A498 renal, 104%; with MOLT-4 leukemia, 103%; in the test on SR leukemia, 79.8%.

With `COc1ccccc1C(=O)O/N=C(\N)Cc1cccc2ccccc12`, the growth with HT29 colon was 77.7%; with SNB-75 CNS, 67%; in the test with SNB-19 CNS, 87.7%; in the test on U251 CNS, 90.9%; in the test with PC-3 prostate, 78.6%; with SK-MEL-5 melanoma it was 70.4%. The growth is 83.3% in the test on UACC-62 melanoma; 70.6% in the test with LOX IMVI melanoma; 114% with SK-MEL-28 melanoma; 89.6% in the test with SK-MEL-2 melanoma; 67.3% with SN12C renal; 70.8% with UO-31 renal. Besides, the growth in the test on TK-10 renal is 120%; in the test with ACHN renal it was 86.5%; with A498 renal it was 95.1%; with CCRF-CEM leukemia, 80.1%; with MOLT-4 leukemia it was 79%; with SR leukemia, 82.1%.

For `COc1ccc(/C=C2\SC(=Nc3ccccc3)NC2=O)cc1`, the growth in the test with HT29 colon is -89.2% (active); in the test on SNB-75 CNS, -97.9% (active); in the test with SNB-19 CNS it was -50% (active); in the test with U251 CNS, -90.1% (active); in the test with PC-3 prostate, -73.5% (active); in the test with SK-MEL-5 melanoma it was -97.2% (active). The growth in the test on UACC-62 melanoma was -91% (active); in the test on LOX IMVI melanoma it was -82.9% (active); with SK-MEL-28 melanoma, -100% (active); in the test with SK-MEL-2 melanoma, -84.8% (active); with SN12C renal it was -39.9% (active); in the test on UO-31 renal, -98.3% (active). In addition, the growth in the test on TK-10 renal was -92.3% (active); in the test with ACHN renal, -70.9% (active); in the test on A498 renal it was -92.5% (active); with CCRF-CEM leukemia it was -53.6% (active); with MOLT-4 leukemia it was -59% (active); in the test on SR leukemia, -33% (active).
